# The sample as a whole holds a higher share of hits than the screen did.
# LmPK inhibitor – blocks Leishmania mexicana pyruvate kinase activity; purified LmPK, Kinase-Glo ATP luminescence, 1 h; Potency, µM (doses to about 57.5 µM), inactives show top-dose activity change, negative = inhibition, most hits filed as inhibitors; actives 0.37% (n = 290,000); Q27686; also: potency is read from the fitted curve at half-maximal effect; % is scaled to controls: 0 for no effect and ±100 for the full control effect
# Target sequence (Q27686 whole entry, looked up): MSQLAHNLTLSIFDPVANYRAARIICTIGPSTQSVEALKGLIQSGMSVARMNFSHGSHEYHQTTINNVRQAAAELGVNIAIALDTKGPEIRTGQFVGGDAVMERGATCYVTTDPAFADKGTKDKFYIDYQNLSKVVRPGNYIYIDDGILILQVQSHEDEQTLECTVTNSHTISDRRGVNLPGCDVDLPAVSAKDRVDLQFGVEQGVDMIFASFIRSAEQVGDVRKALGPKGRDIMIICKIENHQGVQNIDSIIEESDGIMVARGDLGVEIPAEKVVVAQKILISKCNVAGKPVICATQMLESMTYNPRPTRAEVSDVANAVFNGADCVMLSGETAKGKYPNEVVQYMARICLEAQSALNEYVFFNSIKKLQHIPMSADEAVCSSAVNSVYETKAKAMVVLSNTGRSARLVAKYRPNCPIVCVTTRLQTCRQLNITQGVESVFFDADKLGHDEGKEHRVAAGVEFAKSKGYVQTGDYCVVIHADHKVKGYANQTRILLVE
#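 In 50 mM imidazole pH 7.2 with 7 mM MgCl2, LmPK (0.1 nM) turned over PEP (0.5 mM) and ADP (0.1 mM) for 1 h at room temperature. Luciferase read-out of ATP.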
# Cycloheximide cs – counter-screen for Shiga toxin inhibitors: cycloheximide protein synthesis inhibition; cell reporter, cycloheximide protein synthesis inhibition counterscreen; max response, %; actives 12% (n = 300,000); AID 2314; in the data active = max response mostly above about 13%, no sharp cut-off; inactive = mostly below about 14%; also: read at 38.3 µM for the half of the compounds with a filed dose; 0% is about no effect
# Sm TGR inh – inhibitors of Schistosoma mansoni thioredoxin glutathione reductase; purified TGR, DTNB reduction, TNB absorbance 405 nm; Potency, µM (top dose mostly 114 µM), without a hit: at the top dose activity change, negative = inhibition, most hits filed as inhibitors; Q962Y6; AID 485364; actives 3% (n = 360,000); also: potency is read from the fitted curve at half-maximal effect; % is scaled to controls: 0 for no effect and ±100 for the full control effect; nearly all actives have a fitted effect of over 60% in size
#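 TGR 20 nM + NADPH 100 uM (dispensed conc.), cpd preinc 15 min RT; start with NADPH (500 uM addition) then DTNB (15 mM addition). Kinetic TNB absorbance, 405 nm filter. Four-parameter Hill fit across titration.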
# FBPA Giardia inh – inhibitors of Giardia lamblia fructose-1,6-bisphosphate aldolase; A8B2U2; purified Giardia FBPA; Potency, µM (titrated, usually from 59.6 µM), without a hit: top-dose activity, negative = inhibition, usual class: inhibitors; actives 0.71% (n = 290,000); AID 2451; also: potency is read from the fitted curve at half-maximal effect; % is scaled to controls: 0 for no effect and ±100 for the full control effect; nearly all actives have a fitted effect of over 55% in size
#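 Giardia FBPA (40 nM reagent) was preincubated 10 min at RT with compound (up to 57.5 uM final), then substrate plus GAPDH/TPI/NAD/arsenate coupling system with diaphorase/resazurin was added; resorufin fluorescence (525/598 nm) was read after 20 min.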
# Shiga inhibitor – blocks Shiga toxin action in Vero cells | AID 2315 | inhibition, % at 38.7 µM | actives 9.2% (n = 290,000) | Vero cells, Shiga toxin protein synthesis inhibition reporter; in the data active = inhibition mostly above about 28%, no sharp cut-off; inactive = mostly below about 43%; also: 0% is about no effect
# Tb PYK inh – T. brucei pyruvate kinase inhibition; Q57TT1; TbPYK enzyme, Kinase-Glo Plus ATP luminescence, 45 min; Potency, µM (doses to about 76.8 µM), for the others: top-dose activity, negative = inhibition, usual class: inhibitors; actives 0.12% (n = 410,000); AID 624173; also: potency is read from the fitted curve at half-maximal effect; % is scaled to controls: 0 for no effect and ±100 for the full control effect; nearly all actives have a fitted effect of over 50% in size
#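 ADP (130 uM final) triggers the TbPYK reaction after compound addition; incubation is 45 min at room temperature. Kinase-Glo Plus is then added and luminescence imaged. Normalized data are fitted to concentration-effect curves.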
# An asterisk follows results filed as active; ? = inconclusive; nt = no result shown; + = active, no number; [ ] = another dose, or the depositor's remark. Unless noted, calls follow the shape of the dose curve; as a rule, active = well fitted curve in the direction sought with a large enough effect; inconclusive = small, poorly fitted or top-dose-only effect, or another doubt; inactive = no such curve, though single readings can be large; an effect the other way counts as inactive or inconclusive.
SMILES,LmPK inhibitor,Cycloheximide cs,Sm TGR inh,FBPA Giardia inh,Shiga inhibitor,Tb PYK inh
CCOc1ccc(-c2c(=O)n(OCc3nc4ccccc4[nH]3)c3ccccc3[n+]2[O-])cc1,-22%,19,-22%,-13%,32*,0%
O=C(COc1ccccc1Br)NC(=O)NC1CCCC1,nt,nt,0%,nt,nt,-1%
CCCCOc1ncnc2c1[nH]c1ccc(C)cc12,3%,43*,7%,4%,106*,-3%
Cc1ccc2nc(SCC(=O)NCc3cccs3)[nH]c2c1,-2%,11*,0%,-16%,5,6%
O=C(O)/C=C/C(=O)NNC(=O)c1ccccc1Br,2%,11,3.5µM*,-3%,22,-15%
Nc1ncnc2c1ncn2[C@@H]1O[C@H](COP(=O)(O)OP(=O)(O)OP(=O)(O)OP(=O)(O)OC[C@@H]2O[C@H](n3cnc4c(N)ncnc43)[C@@H](O)[C@@H]2O)[C@H](O)[C@H]1O,nt,nt,nt,-2%,nt,nt
CCn1ncc(/C=C/C(=O)C2CC2)c1C,0%,24,7%,4%,+,3%
CN(C)Cc1c(O)ccc2cc(-c3nc4ccccc4n3C)c(=O)oc12,3%,20*,-34%,?,33,-4%
CCC(C)[C@H](NC(=O)[C@@H]1Cc2ccccc2CN1)C(=O)NCc1ccc(C)cc1 (stereo partly drawn),nt,nt,nt,nt,nt,5%
O=C(N/N=C/c1ccccc1)c1cc(-c2ccc3c(c2)OCO3)n[nH]1,-3%,14*,9%,1%,-6,-2%
COc1cccc(/C=C/C(=O)c2ccc[nH]2)c1,-14%,55*,-6%,-13%,91*,-5%
Cc1ccc(C(=O)NCC(C)NC(=O)c2ccc(C)c([N+](=O)[O-])c2)cc1[N+](=O)[O-] (stereo not drawn),nt,nt,nt,nt,nt,-4%
COc1cccc(C(=O)NCC(c2ccc(N(C)C)cc2)N2CCc3ccccc32)c1 (stereo not drawn),nt,nt,-4%,nt,nt,4%
CC(C)(C)n1cnc2cc(NCc3ccccc3Cl)ccc21,nt,nt,-2%,nt,nt,-1%
CCn1nc(NC(=O)C2CCCO2)c2cc3cc(C)ccc3nc21 (stereo not drawn),0%,14,6%,-4%,31,-13%
COc1ccc(NC(=O)N2CCC3(CC2)OCCO3)cc1,0%,27*,nt,0%,35,-5%
Clc1ccc(C2Nc3cccc4cccc(c34)N2)c(Cl)c1,nt,nt,nt,nt,nt,-2%
CCSc1nc(-c2ccccc2OC)nc2c1Cc1c(CO)cnc(C)c1O2,nt,nt,-5%,nt,nt,2%
CCc1cc(=S)n2c([nH]c3ccccc32)c1C#N,-9%,9,1.6µM*,3%,52*,?
Cc1ccc(NC(=O)c2c(C)noc2C)cc1,1%,-2,-14%,3%,-21,-7%
Brc1ccc2nc(-c3c[nH]c4ccccc34)cn2c1,-14%,31*,-1%,?,64*,1%
Cc1oc(-c2ccc(C(=O)NCc3ccccc3F)cc2)nc1COc1ccccc1,nt,nt,3%,nt,nt,-1%
CCc1nc(SCc2ccc(Cl)cc2)n[nH]1,-1%,33*,4%,-27%,41*,7%
COC(=O)c1ccc(C(NC(=O)c2cccnc2)NC(=O)c2cccnc2)cc1,-4%,30*,1%,-2%,66*,-6%
Cn1c(SCC(=O)c2ccc3c(c2)OCCO3)nnc1C(F)(F)F,3%,22*,-2%,-2%,34,-13%
SMILES,LmPK inhibitor,Cycloheximide cs,Sm TGR inh,FBPA Giardia inh,Shiga inhibitor,Tb PYK inh
Cc1nc(C)c(-c2csc(Nc3ccc(N)cc3)n2)s1,-4%,35*,-5%,-19%,69*,-1%
COC(=O)c1cc(NC(=O)c2ccccc2)c(=O)oc1C,0%,13,-20%,3%,22,-1%
O=C(CCS(=O)(=O)c1ccc(F)cc1)N1CCOCC1,-1%,14*,2%,7%,46*,-6%
COc1ccc(S(=O)(=O)N(CC(=O)Nc2ccc(F)c(Cl)c2)c2ccc(C)cc2)cc1OC,nt,nt,-1%,nt,nt,-1%
Cc1ncsc1C(=O)Nc1nc2c(s1)CCCC2,?,62*,-8%[11.4 µM],-1%,106*,?
COc1ccc(NC(=O)c2cc3ccccc3o2)c(OC)c1,nt,nt,18%,nt,nt,-3%
CC[C@H](C)/C=C(C)/C=C/C1=CC2=C(Cl)C(=O)[C@@](C)(OC(C)=O)C(=O)C2=CO1,nt,nt,nt,nt,nt,-13%
Cc1ccc(N=CN(C)C=Nc2ccc(C)cc2C)c(C)c1,nt,nt,nt,2%,nt,-2%
CS(=O)(=O)c1ccc(C(=O)C2C(=O)CCCC2=O)c([N+](=O)[O-])c1,nt,nt,nt,nt,nt,-8%[157 µM]
O=C(NCCc1cccc(Cl)c1)c1ccc(OC2CCN(Cc3ccccn3)CC2)cc1,-2%,51*,-27%,14%,53*,0%
O=C(O)C(=O)/C(=C\c1ccc([N+](=O)[O-])cc1)c1ccc2ccccc2n1,-3%,27*,-12%,-26%,49*,-4%
Cn1c(SCc2nc3ccccc3[nH]2)nnc1-c1cnccn1,-7%,27,-3%,-15%,43,-7%
CC(C)(C)SCCNC(=O)c1ccccc1,-2%,37*,1%,-7%,37,1%
C/C(=N/NC(=O)c1ccc2c(c1)OCCO2)c1ccc([N+](=O)[O-])cc1,2%,15*,7%,5%,21*,3%
CC(C)CN1CCc2nc(-c3ccccc3)c3c(c2CC1)COC(C)C3 (stereo not drawn),nt,nt,nt,1%[12.9 µM],nt,nt
O=C1NC(=O)N(c2ccc3c(c2)OCO3)C(=O)/C1=C/c1cccs1,6%,1,?,-11%,49*,?
Cc1cc(C)cc(NS(=O)(=O)c2ccc(NC(=S)NC(=O)c3ccc(Br)o3)cc2)c1,1%,17,-18%,-24%,-2,-7%
COc1ccc(CNc2ccc(C(=O)O)cc2)cc1,-4%,26*,0%,16%,44*,-3%
CCC1(C)Cc2nc(Cl)c(C#N)cc2CO1 (stereo not drawn),2%,1,?,5%,17,3%
CCN(CC)C(=O)CSc1nnc(-c2ccccc2)n1N,-5%,21,-35%,13%,-7,0%
CO[C@H]1COC(=O)C/C=C\[C@H](C)[C@@H](NS(=O)(=O)c2ccc(C)cc2)COC(=O)CCC[C@@H]1C,nt,nt,nt,1%[12.9 µM],nt,nt
O=C(CN1C(=O)C2(SCC(=O)N2c2ccc(F)cc2)c2ccccc21)NC1CCCCC1 (stereo not drawn),nt,nt,15%,nt,nt,-3%
CCCCN(C)C(=O)Cn1c(SCC(=O)Nc2ccc(C)c(C)c2)nc2ccccc21,nt,nt,-1%,nt,nt,1%

# High-throughput results as filed in PubChem BioAssay.
